Test results reported in PubChem BioAssay (EPA / NIEHS).
Some structures have more than one record in an assay (separate samples or runs), and their calls can disagree. The source made the active and inactive calls. The calls were made as follows: active = hit-call score of the fitted dose curve at least 0.9, where 1 is the maximum; inactive = score below 0.9.

Assays:
[1] = read-out: Interleukin-1 alpha (IL1a), IL1A (gene 3552); experiment: BSK_KF3CT_IL1a: BioMAP Diversity Plus: KF3CT Assay for Interleukin-1 alpha (IL1a) Biomarker Activity (AID 2283070); details: primary human keratinocytes with fibroblasts; actives raise or lower the signal
How it was run: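 Primary human keratinocyte plus foreskin fibroblast co-culture, dosed and measured at 24 h in 96-well plates. IL-1a level quantified by ELISA; bidirectional fit relative to DMSO.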

[2] = read-out: Transforming growth factor beta 1 (TGFb1), TGFB1 (gene 7040); experiment: BSK_KF3CT_TGFb1: BioMAP Diversity Plus: KF3CT Assay for Transforming growth factor beta 1 (TGFb1) Biomarker Activity (AID 2283072); details: primary human keratinocytes with fibroblasts; actives raise or lower the signal
How it was run: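 Human keratinocyte/foreskin fibroblast co-culture; TGF-b1 measured by ELISA 24 h after dosing, fitted bidirectionally versus DMSO. Cytotoxicity checked in parallel cultures by total protein (SRB staining, 560 nm).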

[3] = read-out: C-C motif chemokine 2 (Homo sapiens) (UniProt P13500); experiment: BSK_KF3CT_MCP1: BioMAP Diversity Plus: KF3CT Assay for Monocyte Chemoattractant Protein 1 (MCP1/CCL2) Biomarker Activity (AID 2283073); details: primary human keratinocytes with fibroblasts; actives raise or lower the signal
How it was run: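 Biomarker MCP-1 is measured by ELISA in primary human keratinocytes co-cultured with foreskin fibroblasts, 24 h after chemical treatment; DMSO serves as the negative control and activity baseline.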

[4] = read-out: Matrix Metallopeptidase 9 (MMP9), MMP9 (gene 4318); experiment: BSK_KF3CT_MMP9: BioMAP Diversity Plus: KF3CT Assay for Matrix Metallopeptidase 9 (MMP9) Biomarker Activity (AID 2283074); details: primary human keratinocytes with fibroblasts; actives raise or lower the signal
How it was run: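 Human keratinocyte and foreskin fibroblast co-culture exposed to chemicals for 24 h; MMP9 biomarker measured by ELISA, bidirectional fitting relative to DMSO; cytotoxicity tracked by SRB total protein staining in parallel cultures.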

[5] = read-out: urokinase plasminogen activator (uPA), PLAU (gene 5328); experiment: BSK_KF3CT_uPA: BioMAP Diversity Plus: KF3CT Assay for urokinase plasminogen activator (uPA) Biomarker Activity (AID 2283075); details: primary human keratinocytes with fibroblasts; actives raise or lower the signal
How it was run: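 Primary human keratinocyte/foreskin fibroblast co-culture exposed to chemical; uPA measured by ELISA at 24 h. Bidirectional fit versus DMSO, with parallel SRB total-protein staining for cytotoxicity.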

CD40, CD40 (gene 958) [6] = experiment: BSK_LPS_CD40: BioMAP Diversity Plus: LPS Assay for CD40 Biomarker Activity (AID 2283076); details: primary human HUVEC with PBMC; actives raise or lower the signal
How it was run: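 Using a multiplexed primary human co-culture (umbilical vein endothelium plus PBMC), CD40 was read by ELISA 24 h after dosing, with cytotoxicity tracked by sulforhodamine B staining of parallel cultures and activity fitted bidirectionally versus DMSO.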

[7] = read-out: E-selectin (Homo sapiens) (UniProt P16581); experiment: BSK_LPS_Eselectin: BioMAP Diversity Plus: LPS Assay for Eselectin Biomarker Activity (AID 2283077); details: primary human HUVEC with PBMC; actives raise or lower the signal
How it was run: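 Dose chemical onto LPS-driven HUVEC/PBMC co-culture; after 24 h, run ELISA for E-selectin; fit up- and down-going responses relative to DMSO control.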

[8] = read-out: Interleukin-8 (IL8), CXCL8 (gene 3576); experiment: BSK_LPS_IL8: BioMAP Diversity Plus: LPS Assay for Interleukin-8 (IL8) Biomarker Activity (AID 2283078); details: primary human HUVEC with PBMC; actives raise or lower the signal
How it was run: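 In this LPS system, chemical-treated human umbilical vein endothelium/PBMC co-cultures were harvested at 24 h for IL-8 ELISA.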

[9] = BSK_LPS_SRB: Viability Assessment in the BioMAP Diversity Plus: LPS Assay (AID 2283079); details: primary human HUVEC with PBMC;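 also: total protein by sulforhodamine B absorbance as a cytotoxicity measure; measured one day after compound addition; fitted in both directions against DMSO so loss or gain of signal counts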
How it was run: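 Cytotoxicity endpoint in human endothelial–PBMC co-culture: 24 h exposure, then SRB (0.1%) staining, 560 nm read.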

[10] = read-out: Interleukin-1 alpha (IL1a), IL1A (gene 3552); experiment: BSK_LPS_IL1a: BioMAP Diversity Plus: LPS Assay for Interleukin-1 alpha (IL1a) Biomarker Activity (AID 2283080); details: primary human HUVEC with PBMC; actives raise or lower the signal
How it was run: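 Primary human HUVEC and PBMC co-culture stimulated with LPS is dosed and harvested at 24 h. Both increases and decreases in ELISA-measured IL-1a are scored relative to DMSO.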

[11] = BSK_LPS_PGE2: BioMAP Diversity Plus: LPS Assay for Prostaglandin E2 (PGE2) Biomarker Activity (AID 2283082); details: primary human HUVEC with PBMC; actives raise or lower the signal
How it was run: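 HUVEC plus human PBMC co-culture stimulated with LPS; secreted PGE2 quantified by ELISA 24 h after chemical dosing. Activity fitted bidirectionally against DMSO baseline; parallel SRB staining (0.1% SRB after 10% TCA fixation, 560 nm) flags overt cytotoxicity.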

[12] = read-out: Macrophage colony-stimulating factor (MCSF), CSF1 (gene 1435); experiment: BSK_LPS_MCSF: BioMAP Diversity Plus: LPS Assay for Macrophage colony-stimulating factor (MCSF) Biomarker Activity (AID 2283083); details: primary human HUVEC with PBMC; actives raise or lower the signal
How it was run: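 Bidirectional fit versus DMSO of ELISA-measured M-CSF in co-cultured human umbilical vein endothelial cells and PBMC, sampled 24 h after dosing.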

[13] = read-out: Tissue Factor, F3 (gene 2152); experiment: BSK_LPS_TissueFactor: BioMAP Diversity Plus: LPS Assay for Tissue Factor Biomarker Activity (AID 2283084); details: primary human HUVEC with PBMC; actives raise or lower the signal
How it was run: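 Read-out: CD142 ELISA, 24 h. System: LPS-driven human endothelial/PBMC co-culture. Analysis: up- or down-signal fitted against DMSO.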

[14] = read-out: Tumor necrosis factor (Homo sapiens) (UniProt P01375); experiment: BSK_LPS_TNFa: BioMAP Diversity Plus: LPS Assay for Tumour Necrosis Factor alpha (TNFa) Biomarker Activity (AID 2283085); details: primary human HUVEC with PBMC; actives raise or lower the signal
How it was run: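 Human umbilical vein endothelial cells co-cultured with PBMC and stimulated with LPS. TNFa was measured by ELISA 24 h after chemical dosing, fitted bidirectionally relative to DMSO.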

[15] = read-out: Vascular cell adhesion molecule 1 (VCAM1), VCAM1 (gene 7412); experiment: BSK_LPS_VCAM1: BioMAP Diversity Plus: LPS Assay for Vascular cell adhesion molecule 1 (VCAM1) Biomarker Activity (AID 2283086); details: primary human HUVEC with PBMC; actives raise or lower the signal
How it was run: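 Human umbilical vein endothelial cells co-cultured with PBMC and stimulated with LPS; VCAM-1 measured by ELISA 24 h after dosing. Bidirectional curve fitting against DMSO baseline; cytotoxicity tracked in parallel by SRB total-protein staining.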

CD38, CD38 (gene 952) = experiment: BSK_SAg_CD38: BioMAP Diversity Plus: SAg Assay for CD38 Biomarker Activity (AID 2283087); details: primary human HUVEC with PBMC; actives raise or lower the signal
How it was run: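 Human HUVEC plus PBMC co-culture stimulated with superantigen; CD38 measured by ELISA 24 h after chemical dosing. Fluorescence read-out, bidirectional fit against DMSO; cytotoxicity tracked in parallel by SRB and Alamar Blue.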

CD40, CD40 (gene 958) [16] = experiment: BSK_SAg_CD40: BioMAP Diversity Plus: SAg Assay for CD40 Biomarker Activity (AID 2283088); details: primary human HUVEC with PBMC; actives raise or lower the signal
How it was run: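 Endpoint derived by fitting increases or decreases versus DMSO controls. CD40 is detected by fluorescence ELISA in a human vascular co-culture of endothelium and PBMC at 24 h.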

CD69, CD69 (gene 969) = experiment: BSK_SAg_CD69: BioMAP Diversity Plus: SAg Assay for CD69 Biomarker Activity (AID 2283089); details: primary human HUVEC with PBMC; actives raise or lower the signal
How it was run: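 Values derive from bidirectional fitting relative to DMSO vehicle. Cells: umbilical vein endothelium plus peripheral blood mononuclear cells, treated 24 h before fluorescent ELISA for CD69.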

[17] = read-out: TIMP metallopeptidase inhibitor 2 (TIMP2), TIMP2 (gene 7077); experiment: BSK_KF3CT_TIMP2: BioMAP Diversity Plus: KF3CT Assay for TIMP metallopeptidase inhibitor 2 (TIMP2) Biomarker Activity (AID 2283071); details: primary human keratinocytes with fibroblasts; actives raise or lower the signal
How it was run: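 Co-culture of human primary keratinocytes and foreskin fibroblasts, measured 24 h after chemical dosing. TIMP-2 quantified by ELISA and fitted in both directions relative to DMSO. Cytotoxicity checked in parallel cultures by SRB total-protein staining.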

[18] = read-out: Monocyte Chemoattractant Protein-1 (MCP1), CCL2 (gene 6347); experiment: BSK_LPS_MCP1: BioMAP Diversity Plus: LPS Assay for Monocyte Chemoattractant Protein-1 (MCP1) Biomarker Activity (AID 2283081); details: primary human HUVEC with PBMC; actives raise or lower the signal
How it was run: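 Values derive from bidirectional fitting against DMSO of ELISA-measured MCP-1 in a human primary endothelial and mononuclear cell co-culture, 24 h after chemical addition under LPS activation.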

Sequence of Tumor necrosis factor (Homo sapiens) (P01375 whole entry, looked up): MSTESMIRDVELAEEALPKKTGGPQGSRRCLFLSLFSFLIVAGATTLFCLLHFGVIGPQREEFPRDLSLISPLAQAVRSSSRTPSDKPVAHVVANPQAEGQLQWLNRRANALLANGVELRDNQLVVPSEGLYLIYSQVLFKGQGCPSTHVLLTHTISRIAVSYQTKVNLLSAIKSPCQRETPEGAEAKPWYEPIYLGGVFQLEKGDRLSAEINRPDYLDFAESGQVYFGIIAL
Sequence of E-selectin (Homo sapiens) (P16581 whole entry, looked up): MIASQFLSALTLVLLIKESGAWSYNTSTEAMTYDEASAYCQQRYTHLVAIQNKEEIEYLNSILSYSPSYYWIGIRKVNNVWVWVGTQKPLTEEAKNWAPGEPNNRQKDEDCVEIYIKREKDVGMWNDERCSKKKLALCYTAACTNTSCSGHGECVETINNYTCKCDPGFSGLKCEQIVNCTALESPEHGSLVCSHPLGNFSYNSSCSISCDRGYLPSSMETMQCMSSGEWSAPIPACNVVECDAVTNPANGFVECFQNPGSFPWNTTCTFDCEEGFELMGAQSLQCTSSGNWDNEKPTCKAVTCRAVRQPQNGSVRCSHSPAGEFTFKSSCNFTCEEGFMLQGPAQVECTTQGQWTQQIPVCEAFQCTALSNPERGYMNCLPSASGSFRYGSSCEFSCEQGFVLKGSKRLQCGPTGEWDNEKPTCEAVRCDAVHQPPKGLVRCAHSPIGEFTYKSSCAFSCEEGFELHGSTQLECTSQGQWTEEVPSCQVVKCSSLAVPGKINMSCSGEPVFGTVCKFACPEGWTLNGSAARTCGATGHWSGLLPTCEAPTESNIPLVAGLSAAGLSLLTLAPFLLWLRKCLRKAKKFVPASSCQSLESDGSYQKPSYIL

**Q.** Which results are given for `CCCCCCCCCC`?
**A.** outcome [1]: inactive; outcome [2]: inactive; outcome [3]: inactive; outcome [4]: inactive; outcome [5]: inactive; outcome (CD40, CD40 (gene 958) [6]): inactive; outcome [7]: inactive; outcome [8]: inactive; outcome [9]: inactive; outcome [10]: inactive; outcome [11]: inactive; outcome [12]: inactive; outcome [13]: inactive; outcome [14]: inactive; outcome [15]: inactive; outcome (CD38, CD38 (gene 952)): inactive; outcome (CD40, CD40 (gene 958) [16]): inactive; outcome (CD69, CD69 (gene 969)): inactive

**Q.** For `O=C(O)c1ccc2c(c1)nc(C(=O)NC1CCN(C3CC3)CC1)n2Cc1cc(-c2ccc(Cl)s2)on1`, which outcome [1] is on record?
**A.** inactive

**Q.** What about the outcome [17] of the same compound?
**A.** inactive

**Q.** And the outcome [2]?
**A.** inactive

**Q.** What about the outcome [3] of the same compound?
**A.** inactive

**Q.** And the outcome [4]?
**A.** inactive

**Q.** And the outcome [5]?
**A.** inactive

**Q.** And the outcome (CD40, CD40 (gene 958) [6])?
**A.** inactive

**Q.** What about the outcome [7] of the same compound?
**A.** inactive

**Q.** What about the outcome [8] of the same compound?
**A.** inactive

**Q.** And the outcome [9]?
**A.** inactive

**Q.** What about the outcome [11] of the same compound?
**A.** inactive

**Q.** What about the outcome [12] of the same compound?
**A.** inactive

**Q.** And the outcome [13]?
**A.** inactive

**Q.** What about the outcome [14] of the same compound?
**A.** inactive

**Q.** What about the outcome [15] of the same compound?
**A.** inactive

**Q.** And the outcome (CD38, CD38 (gene 952))?
**A.** inactive

**Q.** And the outcome (CD40, CD40 (gene 958) [16])?
**A.** inactive

**Q.** And the outcome (CD69, CD69 (gene 969))?
**A.** inactive

**Q.** Which outcome [1] does the source give for `OCC(CO)(CO)CO` here?
**A.** inactive

**Q.** What about the outcome [2] of the same compound?
**A.** inactive

**Q.** What about the outcome [3] of the same compound?
**A.** inactive

**Q.** What about the outcome [4] of the same compound?
**A.** inactive

**Q.** And the outcome [5]?
**A.** inactive

**Q.** And the outcome (CD40, CD40 (gene 958) [6])?
**A.** inactive

**Q.** What about the outcome [7] of the same compound?
**A.** inactive

**Q.** And the outcome [8]?
**A.** inactive

**Q.** And the outcome [9]?
**A.** inactive

**Q.** What about the outcome [18] of the same compound?
**A.** inactive

**Q.** And the outcome [11]?
**A.** inactive

**Q.** And the outcome [12]?
**A.** inactive

**Q.** And the outcome [13]?
**A.** inactive

**Q.** What about the outcome [14] of the same compound?
**A.** inactive

**Q.** What about the outcome [15] of the same compound?
**A.** inactive

**Q.** And the outcome (CD38, CD38 (gene 952))?
**A.** inactive

**Q.** What about the outcome (CD40, CD40 (gene 958) [16]) of the same compound?
**A.** inactive

**Q.** And the outcome (CD69, CD69 (gene 969))?
**A.** inactive

**Q.** Which outcome [1] does the source give for `O=S(=O)(O)CCC(F)(F)C(F)(F)C(F)(F)C(F)(F)C(F)(F)C(F)(F)F` here?
**A.** inactive

**Q.** And the outcome [3]?
**A.** inactive

**Q.** And the outcome [4]?
**A.** inactive

**Q.** And the outcome [5]?
**A.** inactive

**Q.** What about the outcome (CD40, CD40 (gene 958) [6]) of the same compound?
**A.** inactive

**Q.** And the outcome [7]?
**A.** inactive

**Q.** What about the AC50 [8] of the same compound?
**A.** 22.5 µM (active)

**Q.** And the outcome [8]?
**A.** inactive

**Q.** What about the outcome [9] of the same compound?
**A.** inactive

**Q.** What about the outcome [18] of the same compound?
**A.** inactive

**Q.** And the outcome [11]?
**A.** inactive

**Q.** And the outcome [12]?
**A.** inactive

**Q.** What about the outcome [13] of the same compound?
**A.** inactive

**Q.** And the outcome [14]?
**A.** inactive

**Q.** What about the outcome [15] of the same compound?
**A.** inactive

**Q.** What about the outcome (CD38, CD38 (gene 952)) of the same compound?
**A.** inactive

**Q.** What about the outcome (CD40, CD40 (gene 958) [16]) of the same compound?
**A.** inactive

**Q.** And the outcome (CD69, CD69 (gene 969))?
**A.** inactive
